Bioassay records as filed in PubChem BioAssay.
MOR-DOR ag – OPRM1-OPRD1 heterodimerization agonism; P35372+P41143; 340,000 compounds, 0.3% hits; activation, % at 9.3 µM; AID 504326; cells, luminescence; in the data active = activation above about 18%;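 also: 0% = vehicle-treated cells and 100% = reference agonist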
HTR5A ag ctr – HTR5A agonism, opioid heterodimer counter-screen. HTR5A agonist assay, luminescence, cell-based. AID 504692. activation, % at 9.3 µM. 340,000 compounds, 0.61% hits; in the data active = activation mostly above about 9.5%, no sharp cut-off; inactive = mostly below about 7.6%;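 also: 0% = cells with vehicle only and 100% = reference agonist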
Target sequence (P47898 whole entry, looked up): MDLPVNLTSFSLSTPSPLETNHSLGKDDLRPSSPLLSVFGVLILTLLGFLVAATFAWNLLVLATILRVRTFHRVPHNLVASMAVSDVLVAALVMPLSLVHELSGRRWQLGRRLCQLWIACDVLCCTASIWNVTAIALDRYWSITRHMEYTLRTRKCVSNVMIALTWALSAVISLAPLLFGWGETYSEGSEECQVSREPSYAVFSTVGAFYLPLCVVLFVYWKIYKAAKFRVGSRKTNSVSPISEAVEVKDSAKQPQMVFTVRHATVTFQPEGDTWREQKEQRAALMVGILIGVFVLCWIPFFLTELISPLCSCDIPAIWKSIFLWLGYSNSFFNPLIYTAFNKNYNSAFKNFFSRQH
MIN6 prolif-1 – MIN6 beta-cell proliferation induction; proliferation, % at 10 µM; 330,000 compounds, 0.29% hits; AID 2380; MIN6 cells proliferation, ATPlite luminescence, 48 h; cells starved in 0.2% serum; 100% = growth in 10% serum;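 active = compounds whose signal lies at least 3.5 SD above the mean of all wells on their plate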;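 also: 0% = DMSO-treated cells in low-serum medium and 100% = 10% serum control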
HTR5A inv ctr – HTR5A inverse agonism, opioid heterodimer counter-screen | P47898 | HTR5A cell line, luminescence | inhibition, % at 9.3 µM | 340,000 compounds, 0.083% hits; in the data active = inhibition mostly above about 23%, no sharp cut-off; inactive = mostly below about 18%;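 also: 0% = cells with DMSO and 100% = no-cell wells with DMSO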
OPRM1-OPRD1 inv – mu-delta opioid heterodimer inverse agonism; cell-based MOR-DOR heterodimer luminescence; inhibition, % at 9.3 µM; 340,000 compounds, 0.21% hits; in the data active = inhibition above about 22%, passing the limit was not always enough;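 also: 0% = cells with DMSO and 100% = wells without cells with DMSO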
V-ATPase pH – regulators of yeast V-ATPase proton transport. S. cerevisiae, pHLuorin cytosolic pH fluorescence. response, % at 10 µM. 350,000 compounds, 0.37% hits. AID 504577; in the data active = response mostly above about 7.3%, no sharp cut-off; inactive = mostly below about 5.4%; also: actives read high
MIN6 prolif-2 – confirmation of inducers of beta-cell replication in MIN6 cells; shares compounds with MIN6 prolif-1; MIN6 beta-cell proliferation, ATPlite luminescence, 48 h; cells kept in 0.2% serum; scaled between 0.2% and 10% serum; proliferation increase, % at 50 µM; 920 tested, under 10 active;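 active = proliferation increase above 40% at any of the four tested concentrations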
* marks the source's active call; other numbers are inactive results; . = no result shown. Rows were chosen to be rich in hits. Some 1.7% of all compounds tested hit in one or more screens of this group.

SMILES | MOR-DOR ag | HTR5A ag ctr | MIN6 prolif-1 | HTR5A inv ctr | OPRM1-OPRD1 inv | V-ATPase pH | MIN6 prolif-2
CCc1ccccc1NC(=O)COC(=O)c1cccs1 | 0 | 2 | 8.1* | 6 | -2 | 0 | 2
CCC(=O)Nc1cc(C(=O)O)ccc1Sc1ccc(C)cc1 | -3 | 2 | 7.5* | -6 | 18 | 1 | 0
Cc1ccc(C)c(N(C(=O)c2ccco2)C(C(=O)NC2CCCC2)c2ccco2)c1 (stereo not drawn) | 1 | 0 | 5.7* | -1 | -8 | -1 | -6
CC1(C)CC(=S)Nc2ccccc2S1 | 0 | 3 | 11* | 5 | 0 | -1 | -6
Cc1ccc(C(C(=O)NC2CCCCC2)N(CC2CCCO2)C(=O)CNC(=O)c2ccco2)cc1 (stereo not drawn) | -1 | -5 | 5.5* | 1 | 4 | -1 | -1
Cc1cc2c(ncn2C(C)C)c(NS(=O)(=O)c2ccc(F)cc2)c1C | -2 | -4 | 8.9* | 10 | 11 | 1 | -4
O=C(OCc1nnc(-c2ccccc2)o1)c1cccc(-n2cnnn2)c1 | -1 | -4 | 11* | 10 | 7 | 1 | 1
CCc1cc(=O)oc2cc(OC(C)C(=O)NCC3CCC(C(=O)O)CC3)c(Cl)cc12 (stereo not drawn) | -2 | -1 | 11* | -2 | 12 | 1 | -3
COCCN(C(=O)CCc1nnc(CCc2c[nH]c3ccccc23)o1)C(C)C | -1 | 5 | -3 | 9 | 4 | 1 | .
CCS(=O)(=O)c1nc(S(=O)(=O)c2ccc(C)cc2)c(N2CC(C)OC(C)C2)s1 (stereo not drawn) | -3 | 6 | 2 | 15 | 13 | 4 | .
CCCc1nnc2n1N=C(c1ccc(C)cc1)CS2 | -3 | -1 | -3 | 9 | 16 | -3 | .
CC1CC(C)CN(C(=O)c2cc(S(=O)(=O)N3CCCCC3)ccc2Cl)C1 (stereo not drawn) | -2 | -2 | 14* | 5 | 13 | -1 | -5
FC(F)Oc1ccc(/C=N/n2c(Cc3ccc(Br)cc3)n[nH]c2=S)cc1 | 11 | -4 | -2 | 12 | -56 | -6 | .
COc1cc(/C=N/c2oc(C)c(C)c2C#N)cc(Br)c1O | -2 | -1 | -2 | 4 | 8 | -3 | .
CCOc1ccc2oc(C(=O)Nc3ccc4c(c3)OCO4)c(C)c2c1 | 1 | 1 | -3 | -1 | -6 | 0 | .
O=C1CSC(c2ccc(Cl)cc2)N1Nc1nc(N2CCOCC2)nc(N2CCOCC2)n1 (stereo not drawn) | -4 | 4 | 9.7* | -12 | 25 | -2 | -4
Cn1nnnc1SCc1csc(C2C(C#N)=C(N)OC3=C2C(=O)CCC3)c1 (stereo not drawn) | -3 | -3 | -1 | 7 | 13 | -1 | .
Cc1cccc(/C=N/NC(=O)c2ccc(NC(=O)c3ccc(Cl)cc3)cc2)n1 | 7 | 3 | 0 | -3 | -36 | -1 | .
CC(C)[C@H]1COC(NC2=N[C@@H](C(C)C)CO2)=N1 | 1 | 0 | 1 | -19 | -5 | 14 | .
O=S(=O)(Nc1cc(Cl)ccc1-n1cncn1)c1cc(Br)ccc1Br | -1 | -1 | -8 | -9 | 2 | -3 | .
O=C(CN(Cc1ccccc1Cl)C(=O)c1csnn1)NCCc1ccccc1 | 1 | 4 | 6.0* | -4 | -12 | -4 | -4
COc1ccc(NS(=O)(=O)c2cccc(C(=O)NNC(=O)CNC(=O)c3cccc(C)c3)c2)cc1 | -3 | 0 | 9.7* | 4 | 15 | 1 | 2
COCC(C)n1c(C)cc(C(=O)COC(=O)/C=C/c2cccc(F)c2)c1C (stereo not drawn) | 0 | 8 | -3 | 2 | 2 | -4 | .
COC(=O)N1C(=O)[C@](CC(C)C)(c2ccccc2)N1C(=O)OC | 0 | -1 | . | -35 | 1 | 2 | .
COc1ccc(-c2cn[nH]c2-c2ccc(OCc3ccccc3)cc2O)cc1 | 11 | 2 | -6 | -5 | -60 | 3 | .
SMILES | MOR-DOR ag | HTR5A ag ctr | MIN6 prolif-1 | HTR5A inv ctr | OPRM1-OPRD1 inv | V-ATPase pH | MIN6 prolif-2
COc1cc(C(=O)N/C(=C\c2cn(S(=O)(=O)N(C)C)c3ccccc23)C(=O)NCCCO)cc(OC)c1OC | -1 | -5 | 8.6* | 13 | 7 | 1 | -3
O=C(c1ccsc1)N1CCCC(Nc2cccc(F)c2)C1 (stereo not drawn) | -2 | 1 | 12* | 14 | 10 | 5 | -2
CCOc1ccccc1/C=C/c1onc(C)c1S(=O)(=O)N1CCC(C(=O)N(CC)CC)CC1 | -1 | 1 | 4.8* | 5 | 8 | -3 | -6
COc1ccc(OC)c(NC(=O)c2ccc(NC(C)=O)cc2)c1 | -2 | 0 | -4 | -14 | 9 | 1 | .
CCOc1ccccc1N1CCN(C(=O)c2ccc(OCC(=O)N3CCOCC3)c(OC)c2)CC1 | -2 | -2 | 14* | -2 | 11 | 1 | -2
COc1ccccc1N(CC(=O)NC(C)C)S(=O)(=O)c1cccs1 | -1 | -1 | 8.3* | 27 | 7 | 3 | 1
CCCCN(CC)C(=O)c1cc2c(=O)n3cccc(C)c3nc2s1 | 1 | 4 | 11* | -17 | -4 | -2 | -6
Cc1cc(=O)c2cc(C(=O)c3ccccc3)ccc2[nH]1 | -1 | 5 | 3 | -19 | 7 | 1 | .
CCOC(=O)C1=C(COC(=O)/C=C/c2ccc(OC)cc2)NC(=O)NC1C (stereo not drawn) | -4 | 2 | 3 | -6 | 18 | -5 | .
COc1ccccc1NS(=O)(=O)c1cccc(C(=O)NCC(c2cccs2)N(C)C)c1 (stereo not drawn) | 1 | 0 | . | -21 | -4 | -3 | .
COc1ccc(OC)c(/C=N/NC(=O)CSc2cc(C)nc3c(OC)cccc23)c1 | . | . | 10* | . | . | 2 | -1
CCOC(=O)c1c(C)nc2sc3c(c2c1-c1ccc(OC)cc1)NC(c1ccccc1)NC3=O (stereo not drawn) | -1 | 4 | 9.2* | -13 | 5 | 3 | 8
O=[N+]([O-])c1ccc(N2CCOCC2)cc1SCc1ccco1 | -2 | 5 | 0.0* | 9 | 10 | 1 | 2
COc1ccc(N(CC(=O)NCCc2ccccc2)C(=O)c2csnn2)cc1OC | -2 | -4 | 6.2* | 11 | 8 | -4 | 0
O=C(Cn1cnc2ccccc21)Nc1cccc([N+](=O)[O-])c1 | . | . | 8.2* | . | . | 0 | -3
CSc1sc(C(=O)N2CCCCC2)c(-c2cccs2)c1C#N | . | . | 6.9* | . | . | 2 | -4
NS(=O)(=O)c1ccc(CCNC(=O)CSc2nc3ccccc3c(=O)n2CCC(=O)N2CCCCC2)cc1 | 0 | 7 | -3 | -17 | 2 | -3 | .
CCOc1ccc(NC(=O)CN(C)C(=O)/C=C/c2ccc(S(=O)(=O)N3CCCCCC3)cc2)cc1OCC | -1 | -2 | 0 | 4 | 7 | -3 | .
CCCN1Cc2cccc(C(=O)NCCc3ccccc3)c2C1=O | -3 | 4 | 11* | -14 | 16 | 1 | -2
O=C(OCC(=O)N1CCCC1)c1cccs1 | -1 | -1 | 8.1* | 3 | 4 | 4 | 1
Cc1c(-c2ccccc2)[n+](=O)c2c(n1[O-])CCC2 | -1 | -4 | 8.9* | -20 | 7 | 1 | -2
